High-throughput results deposited in PubChem BioAssay by National Center for Advancing Translational Sciences (NCATS).
HPGD block – blocks human HPGD enzyme activity | P15428 | purified HPGD, NADH fluorescence kinetic, PGE2 substrate | Potency, µM, without a hit: at the highest dose activity change, negative = inhibition, hits mostly inhibitors | actives 4.3% (n = 150,000) | AID 894
Target sequence (P15428 whole entry, looked up): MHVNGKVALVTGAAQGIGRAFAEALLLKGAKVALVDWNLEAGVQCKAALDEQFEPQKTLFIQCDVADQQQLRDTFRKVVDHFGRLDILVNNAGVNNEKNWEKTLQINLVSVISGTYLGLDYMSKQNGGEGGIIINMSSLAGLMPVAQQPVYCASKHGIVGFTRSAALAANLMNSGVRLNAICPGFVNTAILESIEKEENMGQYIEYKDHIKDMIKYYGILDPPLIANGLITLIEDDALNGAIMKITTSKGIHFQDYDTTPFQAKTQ
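NADH formation kinetics: reaction with 30 uM PGE2 and 1 mM NAD+ (final), 20 nM enzyme, Tris-HCl pH 8 with Tween 20, after 15 min compound preincubation at room temperature. Fluorescence change, last versus first of five reads.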
KDM4E inh – blocks human JMJD2E demethylase activity | Potency, µM (doses to about 57.1 µM), without a hit: at the top dose activity change, negative = inhibition, hits mostly inhibitors | actives 1.6% (n = 230,000) | AID 2147 | JMJD2E catalytic domain, FDH-coupled NADH fluorescence (FDH is formaldehyde dehydrogenase);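 also: 0% = wells with enzyme and -100% = buffer wells without enzyme; nearly all actives have a fitted effect of over 50% in size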
Target sequence (B2RXH2 1-337 limits assumed): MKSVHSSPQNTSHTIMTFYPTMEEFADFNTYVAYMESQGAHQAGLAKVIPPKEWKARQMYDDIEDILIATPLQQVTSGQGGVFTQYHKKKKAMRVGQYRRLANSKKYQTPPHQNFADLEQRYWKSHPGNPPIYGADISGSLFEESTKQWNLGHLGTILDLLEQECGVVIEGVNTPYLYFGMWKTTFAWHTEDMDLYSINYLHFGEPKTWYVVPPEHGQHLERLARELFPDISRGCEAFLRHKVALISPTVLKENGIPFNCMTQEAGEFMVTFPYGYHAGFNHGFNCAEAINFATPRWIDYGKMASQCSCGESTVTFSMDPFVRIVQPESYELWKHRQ
Tau fibril FP – inhibitors of human tau fibril formation; Potency, µM (series often up to 57.7 µM), without a hit: top-dose activity, negative = inhibition, most hits filed as inhibitors; AID 1468; K18 P301L tau heparin fibrillization, Alexa594 FP, 6 h; actives 0.39% (n = 280,000); active = well fitted curve in the direction sought with a large enough effect; inconclusive = small, poorly fitted or top-dose-only effect, or another doubt; inactive = no such curve, though single readings can be large; an effect the other way counts as inactive or inconclusive; also: nearly all actives have a fitted effect of over 55% in size
Target sequence (P10636 561-689 P618L limits assumed): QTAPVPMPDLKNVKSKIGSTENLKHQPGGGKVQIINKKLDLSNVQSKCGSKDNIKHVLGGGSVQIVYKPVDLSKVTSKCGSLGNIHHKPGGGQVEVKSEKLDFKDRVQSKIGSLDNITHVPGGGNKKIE
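Human tau K18 […] P301L fragment, 15 uM unlabeled plus 0.24 uM Alexa 594-labeled tau (final), with compound and 20 uM heparin in 100 mM sodium acetate pH 7; 6 hr at 37 C, then Alexa 594 FP read.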
Tau fluor cs – counter-screen for tau fibril formation inhibitors; tau K18 P301L Alexa594 fluorescence, heparin fibrillization; actives 0.93% (n = 280,000); Potency, µM (doses to about 57.7 µM), without a hit: at the top dose activity change, negative = decrease; active = well fitted curve in the direction sought with a large enough effect; inconclusive = small, poorly fitted or top-dose-only effect, or another doubt; inactive = no such curve, though single readings can be large; an effect the other way counts as inactive or inconclusive; also: nearly all actives have a fitted effect of over 55% in size
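Human K18 P301L tau (15 uM unlabeled plus 0.24 uM Alexa 594-labeled, final) in 100 mM sodium acetate pH 7 was mixed with compound and 20 uM heparin and incubated 6 hr at 37 C.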
Tau fibril ThT – inhibitors of human tau fibril formation, thioflavin T binding. P10636. recombinant tau K18 P301L (four-repeat tau fragment), heparin-induced fibrillization, ThT fluorescence. Potency, µM (series often up to 57.4 µM), without a hit: top-dose activity, negative = inhibition, most hits filed as inhibitors. actives 2.1% (n = 270,000); active = well fitted curve in the direction sought with a large enough effect; inconclusive = small, poorly fitted or top-dose-only effect, or another doubt; inactive = no such curve, though single readings can be large; an effect the other way counts as inactive or inconclusive; also: nearly all actives have a fitted effect of over 55% in size
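Heparin-induced fibrillization of the P301L-mutant K18 repeat-domain fragment of human tau was followed by ThT binding in quantitative high-throughput format.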
ALDH1A1 inh – ALDH1A1 (human) enzyme inhibition | P00352 | Purified ALDH1A1, NADH fluorescence, propionaldehyde substrate | Potency, µM (titrated, usually from 75.3 µM), without a hit: at the top dose activity, negative = inhibition, usual class: inhibitors | actives 7.3% (n = 220,000) | AID 1030;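 also: plate controls were no enzyme wells and a reference inhibitor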
Active calls of the source: *; ? = inconclusive; · = no result given; [ ] = dose if it differs, or a comment. Most compounds without a hit are left out; they make up all but 9.9% or so of the library. Unless noted, calls follow the shape of the dose curve; as a rule, active = well fitted inhibition curve with a large enough effect (not every such curve was filed as active); inconclusive = small, poorly fitted or top-dose-only effect, or another doubt; inactive = no such curve, though single readings can be large or run the other way. Unless noted, % is scaled to controls: 0 for no effect and ±100 for the full control effect; potency is read from the fitted curve at half-maximal effect.

SMILES	HPGD block	KDM4E inh	Tau fibril FP	Tau fluor cs	Tau fibril ThT	ALDH1A1 inh
COc1cc(NC(=O)C2CCN(S(=O)(=O)c3c(C)noc3/C=C/c3ccccc3F)CC2)cc(OC)c1OC	·	·	4.9%	?	2.8%	·
Cn1c(=O)c2[nH]c(SCCN3CCOCC3)nc2n(C)c1=S	5.62µM*	·	·	·	·	-11.5%[13.5 µM]
COCc1cc(C)nc(SCC(=O)c2ccc(O)c(O)c2)c1C#N	15.8µM*	28.2µM*	1.8%	?	?	-12.8%
CC(C)Oc1ccc(OCCn2c(=S)[nH]c3c(N)ncnc32)cc1	·	-23.3%	0.6%	?	?	10µM*
COc1ccc(-c2cn[nH]c2-c2ccc(OCc3ccccc3)cc2O)cc1OC	·	9.0%	?	3.16µM*[quencher]	-3.0%	·
Cc1ccc(C2CC2C(=O)NNC(=S)Nc2cccc(C)c2)cc1 (stereo not given)	-25.1%	-2.6%	?	-28.1%	-17.5%	17.8µM*
O=[N+]([O-])c1ccc2nc(/C=C/c3ccc(Cl)cc3)[nH]c2c1	-14.2%	1.4%	-1.5%	?	12.6µM*	-11.3%
CN(C)c1ccc(CNc2nc(-c3ccco3)nn2C(=O)c2cccc([N+](=O)[O-])c2)cc1	·	·	9.5%	12.6µM*[quencher]	?	·
CC(C)CC(=O)Nc1nnc(S(=O)(=O)N2CCc3ccccc32)s1	·	·	11.7%	?	2.24µM*	·
N#C/C(=C\c1ccc(OC(=O)c2ccc(Br)s2)cc1)c1nc2ccccc2[nH]1	-13.7%	17.8µM*	?	-23.0%	?	-0.3%
C/C(=N\NS(=O)(=O)c1ccc(C)cc1)c1cc2ccccc2oc1=O	·	-19.1%	-1.7%	-10.9%	-16.0%	15.8µM*
O=C(Nc1ccc(O)c(C(=O)O)c1)c1ccc2c(c1)C(=O)N(CC1CCCO1)C2=O (stereo not given)	-27.0%	2.1%	1.5%	-5.3%	-12.5%	10µM*
O=C(O)CCc1nnc(SCC(=O)Nc2cccc(C(F)(F)F)c2)[nH]c1=O	·	-3.7%	5.7%	2.5%	-0.7%	-0.6%
COC(=O)[C@H](Cc1ccccc1)NC(=O)C/C=C\[C@@H](C)[C@@H](CO)OC	·	·	4.7%[11.6 µM]	-3.7%[11.6 µM]	-9.2%[11.5 µM]	?
Cc1nnc(SCc2nnc(-c3cccs3)o2)n1Cc1ccccc1	·	4.4%	-1.9%	4.1%	4.1%	12.6µM*
O=C(NCC1CCCO1)C(c1ccccn1)N(Cc1ccccc1Cl)C(=O)CN1C(=O)c2ccccc2S1(=O)=O (stereo not given)	·	7.2%	-3.7%	-15.0%	-13.3%	?
CCCCCCCCCCCCCCC1CO1 (stereo not given)	-2.1%	·	·	·	·	12.5%
CC(=O)NC1=C(N(C)C2CCS(=O)(=O)C2)C(=O)c2ccccc2C1=O (stereo not given)	-3.0%	4.1%	?	-22.4%	25.1µM*	?
CN(C)S(=O)(=O)c1cccc(NC(=O)COC(=O)/C=C/c2ccc([N+](=O)[O-])cc2)c1	·	-0.8%	9.6%	?	?	?
O=C(O)c1cccc(NC(=S)NCc2ccccc2)c1	·	-6.6%	5.1%	-0.7%	-5.4%	12.2%
CO[C@@]1(NC(=O)Cc2cccs2)C(=O)N2C(C(=O)O)=C(COC(N)=O)CS[C@@H]21	-11.8%	31.6µM*	?	-15.5%	?	1.2%
Cc1ccc(-c2cc(-c3ccccc3Cl)c(C#N)c(N)n2)o1	?	?	-9.0%	-27.5%	31.6µM*	?
Cc1c(/C=N\NC(=O)C2COc3ccc(C(C)(C)C)cc3O2)c2ccccc2n1C (stereo not given)	-17.4%	-6.8%	?	?	?	-13.1%
CC(C)(C)NCC(=O)c1c[nH]c2ccccc12	-16.7%	0.6%	-6.0%	3.9%	7.7%	17.8µM*
Cc1ccc(C(=O)N(c2ccc(C)cc2)S(=O)(=O)c2ccc(Cl)cc2)cc1	·	·	-4.7%	-27.9%	?	·
SMILES	HPGD block	KDM4E inh	Tau fibril FP	Tau fluor cs	Tau fibril ThT	ALDH1A1 inh
CCCCN(CC)C(=O)C1CCCN(c2ncnc3c2nc2n3CCCCC2)C1 (stereo not given)	·	·	1.5%	-2.7%	-1.6%	·
Cc1ccc(NC(=O)CSc2nnc(-c3ccncc3)o2)cc1C	·	8.5%	-2.2%	-2.6%	-4.9%	?
COc1ccc(C2CC(=O)N3CN(Cc4ccco4)CSC3=C2C#N)cc1 (stereo not given)	12.6µM*	-28.2%	?	-23.2%	25.1µM*	10µM*
O=C(O/N=C1\CCS(=O)(=O)c2sccc21)c1c(F)cccc1F	·	-4.1%	-5.1%	-2.6%	8.0%	?
CCCCCCOC(=O)C1(O)CC2OC1(C)n1c3ccccc3c3c4c(c5c6ccccc6n2c5c31)C(=O)NC4 (stereo not given)	-11.7%	·	0.8%	-16.1%	-6.1%	-3.1%
C/C(=N\Nc1ccc([N+](=O)[O-])cc1)c1ccc(N)cc1	-21.9%	?	-3.7%	1.4%	6.1%	?
COc1ccc(NC(=O)N2CC3(CCN(C(=O)c4ccco4)CC3)C2)cc1	-3.9%	·	·	·	·	15.8µM*
COC(=O)c1cc(OC)c(OC)cc1NC(=O)CSc1nnnn1Cc1ccccc1	?	?	0.9%	-14.5%	-12.6%	12.6µM*
CCCn1nc(C(=O)Nc2nc3ccccc3[nH]2)c2ccccc2c1=O	-0.7%	-10.1%	3.1%	7.2%	-10.9%	?
COc1ccc(Br)cc1CNC(=O)c1cc(=O)[nH]c2ccc(S(=O)(=O)N3CCCCC3C)cc12 (stereo not given)	·	·	?	?	4.9%	·
Cc1cc(C(=O)CSc2nnnn2C)c(C)n1CCc1ccc(F)cc1	0.9%	-6.0%	-2.2%	5.5%	-3.4%	-0.4%
COc1ccc([N+](=O)[O-])cc1NC(=O)c1ccc(CN(c2ccccc2)S(C)(=O)=O)cc1	-22.1%	-2.9%	-12.9%	?	-7.3%	1.5%
Cc1cc(CN(C)C(=O)CC2C(=O)NCCN2Cc2c(F)cccc2Cl)n[nH]1 (stereo not given)	·	-11.4%	-4.7%	4.8%	-5.6%	15.8µM*
Cc1nn(-c2ccccc2)c(Cl)c1C(=O)N1CCN(c2ncnc3c2cnn3-c2ccccc2)CC1	?	?	1.0%	-19.6%	?	14.1µM*
O=[N+]([O-])c1ccc2nc(SCc3ccccc3Cl)sc2c1	-12.1%	-9.1%	-2.7%	-27.5%	?	?
NC(=O)CNc1n[nH]c(=S)[nH]c1=O	·	-12.0%	-1.9%	-9.8%	-9.3%	0.4%
C=C/C1=C/Cc2ccccc2C(C[N+](=O)[O-])C(C(=O)OC)(C(=O)OC)C1 (stereo not given)	·	·	0.1%[11.6 µM]	-8.6%[11.6 µM]	-11.9%[11.5 µM]	-8.3%[13.5 µM]
Cc1ccc(N/C=C/C(=O)c2cccs2)cc1C	·	-39.6%	-8.7%	-29.3%	?	?
O=C(N/N=C/c1ccc([N+](=O)[O-])o1)c1cc(-c2ccc(-c3ccccc3)cc2)nc2ccccc12	·	0.9%	-8.5%	-14.1%	-14.5%	2.4%
CCCCCC1CC1C(=O)N/N=C/c1ccc(N(C)C)cc1 (stereo not given)	?	?	4.1%	?	15.8µM*	?
CNc1c([N+](=O)[O-])cnn1-c1ccc(Cl)cc1	-10.3%	-0.9%	6.6%	1.2%	1.2%	1.1%
CCCC(c1nnnn1CC(=O)OCC)N(Cc1cc2c(C)cc(C)cc2[nH]c1=O)C1CCCC1 (stereo not given)	-19.1%	?	4.6%	-7.5%	?	8.91µM*
O=C(Cc1ccccc1F)N1CCC(c2nc3c(nnn3Cc3cccc(Cl)c3)c(=O)[nH]2)CC1	·	·	-1.2%	-9.3%	-12.0%	·
